# Assay results published in PubChem BioAssay (NCATS).
# Results filed as inconclusive are left out. A call without a number means that no potency is given here. Active and inactive are the calls of the source. Calls follow the shape of the dose curve; as a rule, active = well fitted curve in the direction sought with a large enough effect; inconclusive = small, poorly fitted or top-dose-only effect, or another doubt; inactive = no such curve, though single readings can be large; an effect the other way counts as inactive or inconclusive.
# How the values were obtained:
# [1] = test system: Zika virus NS2B-NS3 protease; test: Primary screen GU AMC qHTS for Zika virus inhibitors (AID 1347154); also: nearly all actives have a fitted effect of over 70% in size; also: potency is read from the fitted curve at half-maximal effect
# How it was run: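 Fluorogenic AMC-substrate cleavage by noncovalent NS2B-NS3 protease complex (25 nM, pH 8.0 Tris buffer with Tween 20) followed for 15 minutes at room temperature (~20% conversion). Percent inhibition from ex340/em450 signal change, fitted by 4-parameter Hill equation.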
# [2] = test system: Zika virus NS2B-NS3 protease (unlinked complex); test: Primary screen GU Rhodamine qHTS for Zika virus inhibitors: Unlinked NS2B-NS3 protease assay (AID 1347159); also: nearly all actives have a fitted effect of over 60% in size; also: potency is read from the fitted curve at half-maximal effect
# How it was run: (§1)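 A qHTS format was used, with compound concentrations ranging up to 114 microM. Each compound was preincubated with 25 nM NS2B-NS3 protease, and the substrate was then added at 1.5 microM. Curves were fitted with a 4-parameter Hill model.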
# [3] = test system: Zika virus NS2B-NS3 protease (linked construct); test: Primary screen NINDS Rhodamine qHTS for Zika virus inhibitors (AID 1347160); also: nearly all actives have a fitted effect of over 55% in size
# How it was run: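 Kinetic fluorescence (Ex 480 nm, Em 540 nm) over 15 min with 1.5 microM Rhodamine110 peptide and 25 nM linked protease.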
# [4] = ZIKV-mCherry secondary qHTS for Zika virus inhibitors (AID 1347158); also: top concentration of the series differs between compounds
# How it was run: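 After overnight seeding at 37 °C, Vero cells receive compound and then ZIKV-mCherry (MOI 1). Following 48-72 h infection, cells are fixed, counterstained with Hoechst, and imaged; percent infected cells is derived from an mCherry intensity cut-off of 450 RFU.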
# [5] = Confirmatory screen NINDS Rhodamine qHTS for Zika virus inhibitors (AID 1347161); also: nearly all actives have a fitted effect of over 60% in size; also: potency is read from the fitted curve at half-maximal effect
# How it was run: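 Single-chain NS2B-NS3 protease, 25 nM, pH 8.0; compounds preincubated 15 min. Activity: Rhodamine110 release from 1.5 microM substrate over 15 min, room temperature, data fitted to 4-parameter Hill.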
# [6] = test system: Zika virus NS2B-NS3 protease (linked); test: 384 well plate NINDS AMC confirmatory qHTS for Zika virus inhibitors (AID 1347163); also: potency is read from the fitted curve at half-maximal effect; nearly all actives have a fitted effect of over 50% in size
# How it was run: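 Linked protease 5/30/60 nM final; cpds up to 1 mM final, ~15 min preinc. Substrate Ac-VKTGKR-AMC 30 microM final. RT, dark, 25 min; FI ex 355/em 460; normalized to no-enzyme/no-inhibitor ctrls.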
# [7] = test system: Zika virus NS2B-NS3 protease (linked construct); test: 384 well plate NINDS Rhodamine confirmatory qHTS for Zika virus inhibitors (AID 1347164);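 also: fluorescence from protease cleavage of Ac-LKRR-rhodamine 110 substrate; nearly all actives have a fitted effect of over 65% in size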; also: potency is read from the fitted curve at half-maximal effect
# How it was run: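 Fluorescence read at ex 485 nm/em 538 nm, 25 min after adding 10 microM Ac-LKRR-Rd substrate at room temperature in the dark; signal normalized to no-enzyme and no-inhibitor controls. Enzyme final 5, 30 or 60 nM; compounds, ~15 min preincubation.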
# [8] = Vero cells viability qHTS for Zika virus inhibitors (AID 1347167)
# How it was run: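 Compounds were tested in concentration series on cells grown in DMEM containing 4% FBS. After 24 to 48 hours, cellular ATP was measured by luminescence with CellTiter Glo.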
# [9] = Confirmatory screen GU Rhodamine qHTS for Zika virus inhibitors qHTS (AID 1347157); conditions: purified enzyme assay, Rhodamine110 substrate fluorescence, 15 min; also: potency is read from the fitted curve at half-maximal effect; nearly all actives have a fitted effect of over 70% in size
# How it was run: as §1
compound,measurement,setting,value
CC[C@H]1OC(=O)[C@H](C)[C@@H](O[C@H]2C[C@@](C)(OC)[C@@H](O)[C@H](C)O2)[C@H](C)[C@@H](O[C@@H]2O[C@@H](C)C[C@H](N(C)C)[C@@H]2O)[C@](C)(O)C[C@@H](C)C(=O)[C@H](C)[C@@H](O)[C@]1(C)O,Potency,[1],inactive
Cn1cc(C2=C(c3c4n(c5ccccc35)CCC(CN)C4)C(=O)NC2=O)c2ccccc21 (stereo not drawn),Potency,[1],inactive
COc1ccc(CCC(=O)c2c(O)cc(O[C@@H]3O[C@H](CO)[C@@H](O)[C@H](O)[C@@H]3O[C@@H]3O[C@@H](C)[C@H](O)[C@@H](O)[C@@H]3O)cc2O)cc1O,Potency,[1],inactive
OCCNC1CCCc2c1[nH]c1ccc(-c3ccccc3)cc21 (stereo not drawn),Potency,[1],inactive
same,Potency,[2],inactive
same,Potency,[3],inactive
COc1cc(CCc2cc(NC(=O)c3ccc(N4C[C@@H](C)N[C@@H](C)C4)cc3)n[nH]2)cc(OC)c1,Potency,[1],inactive
same,Potency,[2],inactive
same,Potency,[3],inactive
COc1ccc(C[C@@H](C)[C@@H](C)Cc2ccc(OC)c(OC)c2)cc1OC,Potency,[1],inactive
COc1cc(C(C)C)c(Oc2cnc(NC(CO)CO)nc2N)cc1I,Potency,[1],inactive
CCCCOc1ccc(C(=O)Nc2ccc(F)cc2F)cc1,Potency,[1],inactive
same,Potency,[2],inactive
same,Potency,[3],inactive
Cc1ccc(-n2[nH]c(C)c(N=Nc3cccc(-c4cccc(C(=O)O)c4)c3O)c2=O)cc1C,Potency,[1],19.2 µM (active)
same,Potency,[4],inactive
same,Potency,[5],2.21 µM (active)
same,Potency,[6],178 µM (active)
same,Potency,[7],7.94 µM (active)
same,outcome,[8],inactive
Cc1cc(C(=O)NOCCO)c(Nc2ccc(I)cc2F)n(C)c1=O,Potency,[1],inactive
CCCCCCCCc1ccc(CCC(N)(CO)CO)cc1,Potency,[1],inactive
same,Potency,[4],inactive
same,Potency,[5],inactive
same,Potency,[6],70.8 µM (active)
same,Potency,[7],inactive
CC1=C(C(=O)Nc2cc3cn[nH]c3cc2F)C(c2ccc(Cl)cc2F)N=C(c2ccnc(Cl)c2)N1 (stereo not drawn),Potency,[1],inactive
same,Potency,[2],inactive
same,Potency,[3],inactive
COc1ccc(S(=O)(=O)Nc2cc(-c3c(O)ccc4ccccc34)c(O)c3ccccc23)cc1,Potency,[1],24.1 µM (active)
same,Potency,[4],inactive
same,Potency,[5],8.77 µM (active)
same,Potency,[6],31.6 µM (active)
same,Potency,[7],44.7 µM (active)
same,outcome,[8],inactive
C[C@@H](Oc1ccc2[nH]nc(C=Cc3cnn(CCO)c3)c2c1)c1c(Cl)cncc1Cl,Potency,[1],inactive
CCOc1cc2c(c(F)c1OCC)C(=N)N(CC(=O)c1cc(N3CCOCC3)c(OC)c(C(C)(C)C)c1)C2,Potency,[1],inactive
same,Potency,[2],inactive
same,Potency,[3],inactive
C=CC[C@@H]1C=C(C)C[C@H](C)C[C@H](OC)[C@H]2O[C@@](O)(C(=O)C(=O)N3CCCC[C@H]3C(=O)O[C@H](C(C)=C[C@@H]3CC[C@H](O)[C@H](OC)C3)[C@@H](C)[C@@H](O)CC1=O)[C@@H](C)C[C@@H]2OC,Potency,[1],inactive
FC(F)c1nc2ccccc2n1-c1nc(N2CCOCC2)nc(N2CCOCC2)n1,Potency,[1],inactive
same,Potency,[2],inactive
same,Potency,[3],inactive
O=c1[nH]c(=O)n([C@H]2C[C@@H](O)[C@@H](CO)O2)cc1F,Potency,[1],inactive
CC(C(C)N1CC(=O)NC(=O)C1)N1CC(=O)NC(=O)C1 (stereo not drawn),Potency,[1],inactive
CCN(CC)Cc1ccc2cc(COC(=O)Nc3ccc(C(=O)NO)cc3)ccc2c1,Potency,[1],inactive
same,Potency,[2],inactive
same,Potency,[3],inactive
CCOC(=O)[C@H](CCc1ccccc1)N[C@@H](C)C(=O)N1[C@@H](C(=O)O)C[C@H]2CCC[C@@H]21,Potency,[1],inactive
c1ccc2c(Oc3nc(Nc4ccc(N5CCOCC5)cc4)c4ncn(C5CCCCC5)c4n3)cccc2c1,Potency,[1],inactive
same,Potency,[2],inactive
same,Potency,[3],inactive
O=C(NC1CC1)c1cccc(-c2ccc3c(NC(=O)C4CC4)n[nH]c3c2)c1,Potency,[1],inactive
CC(=O)NCC(=O)N1[C@H]2CC[C@H]1c1cc(Nc3ncc(C(F)(F)F)c(NC4CCC4)n3)ccc12,Potency,[1],inactive
CN(C)CC(=O)N1CCC(c2ccc(NC(=O)c3ncc(C#N)[nH]3)c(C3=CCCCC3)c2)CC1,Potency,[1],inactive
same,Potency,[9],12.4 µM (active)
same,Potency,[3],inactive
same,Potency,[5],9.87 µM (active)
O=C(CN1C(=O)C2(CCCC2)NC[C@H]1c1cc(F)cc(F)c1)Nc1ccc2c(c1)C[C@@]1(C2)C(=O)Nc2ncccc21,Potency,[1],inactive
COc1cccc2c1C(=O)c1c(O)c3c(c(O)c1C2=O)C[C@@](O)(C(C)=O)C[C@H]3O[C@H]1C[C@H](N)[C@H](O)[C@H](C)O1,Potency,[1],inactive
CCCNS(=O)(=O)Nc1ncnc(OCCOc2ncc(Br)cn2)c1-c1ccc(Br)cc1,Potency,[1],inactive
CCOC(=O)[C@@H](N)Cc1ccc(-c2cc(O[C@H](c3ccc(Cl)cc3-n3ccc(C)n3)C(F)(F)F)nc(N)n2)cc1,Potency,[1],inactive
same,Potency,[2],44.7 µM (active)
